Assay results reported in PubChem BioAssay.
For part of these data: Results with a measured potency or affinity are listed apart. Active and inactive are the calls of the source. Unless noted, no rule for the calls is given here.

Assays:
[1] = system: Hepatitis C virus NS3 helicase; assay: blockers of NS3h binding to ssDNA – biochemical, fluorescence polarization, LOPAC1280 library, primary screen (AID 687035; in the data active = inhibition above about 37%); details: Purified HCV NS3 helicase, Cy5-dT15 ssDNA binding fluorescence polarization; stronger effect = higher value; concentration not given here
[2] = compounds altering Cy5-DNA-NS3h complex signal – biochemical, LOPAC1280, artefact control for HCV NS3 helicase inhibitor project (AID 687037); details: Cy5-DNA-NS3h complex fluorescence interference counterscreen
[3] = chitosan synthesis blockers in C. neoformans – flow cytometry, Cibacron Brilliant Red staining (AID 1347148); details: Cryptococcus neoformans chitosan, stronger effect = lower value; at 10 µM unless noted;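 also: compound exposure lasted three days at 37 degrees C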
[4] = blockers of polyQ-driven CASP3 activation – cell-based (AID 1583); details: polyglutamine-induced caspase-3 activation, cell assay; stronger effect = higher value;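 tested at 10 µM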
[5] = yeast 75Q aggregation reduction – 75Q-TubU reporter (AID 1593); details: Yeast 75Q polyglutamine aggregation reporter
[6] = restoration of touch response, mutant HTT neurons – whole organism, C. elegans mechanosensory neurons, N-terminal huntingtin (AID 1599); details: C. elegans polyQ-huntingtin mechanosensory neurons, stronger effect = higher value
[7] = blockers of cytochrome c efflux from mitochondria – biochemical, purified mitochondria (AID 1603); details: stronger effect = lower value;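 also: mouse liver mitochondria challenged with calcium chloride; signal normalized to the plate average as 100%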
[8] = polyglutamine aggregate formation blockers (AID 1604); details: polyglutamine-induced protein aggregation inhibition assay; stronger effect = higher value; tested at 2.5 µM
[9] = glutamate transport activators, MN-1 cells, MN-1 cell line (AID 1612); details: MN-1 motor neuron cells, stronger effect = higher value;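 also: tested at 1 µM final; 0% = mean of DMSO vehicle wells on each plate; positive means more glutamate uptake than control and negative means less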
[10] = GFP-Q80 aggregate reduction, neuronal-like cells, cell-based, NGF-treated PC12, GFPQ80 (AID 1614); details: PC12 NGF-treated GFP-polyQ80 inclusion reduction;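 also: lower means fewer inclusions and 0 means no inclusions at all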
[11] = 75Q-TubH aggregate inhibition, S. cerevisiae, yeast (AID 1616); details: S. cerevisiae 75Q-TubH polyglutamine aggregation suppression; stronger effect = higher value
[12] = EMT-state selective cytotoxicity in co-culture – imaging, PC-3E GFP, TEM4-18 mCherry, primary screen (AID 1345086;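 active = compounds killing one labelled cell type while sparing the other, by normalised counts and ratio limits, not self-fluorescent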;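 also: cells exposed to compound for 72 h before imaging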;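 as to red/green cell ratio (normalised): normalised mesenchymal count divided by normalised epithelial count so high means epithelial killing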); details: PC-3E GFP / TEM4-18 mCherry co-culture, imaging cell counts, at 1 µM

SMILES: O=C1NCN(c2ccccc2)C12CCN(CCCC(c1ccc(F)cc1)c1ccc(F)cc1)CC2
- inhibition [1]: 0% (inactive)
- fluorescence ratio (interference) [2]: 1 (inactive)
- fold fluorescence [3]: 5.05 [at 105.1 µM] (inactive)

SMILES: CCOc1ccccc1OCC1CNCCO1 (stereo unspecified)
- inhibition [4]: -5.29%
- score [5]: 1.39
- rescue above control [6]: -3.95
- cytochrome c release ratio [7]: 1.06
- inhibition of aggregation [8]: 12.9%
- glutamate uptake change [9]: 20.1%
- inclusion score [10]: 2
- aggregation suppression score [11]: 1.38

SMILES: Clc1cc(Cl)c(OCC#CI)cc1Cl
- inhibition [4]: 55.6%
- score [5]: -0.06
- rescue above control [6]: 11
- cytochrome c release ratio [7]: 8.98
- inhibition of aggregation [8]: 58.5%
- glutamate uptake change [9]: 15.9%
- aggregation suppression score [11]: -0.184

SMILES: CCN(CC)C(=O)c1cccnc1
- red/green cell ratio (normalised) ([12]; actives lie on both sides, counts scaled to control wells, 1 = unselective): 1.14 (inactive)
- normalised cell number ([12]; measured here: epithelial PC-3E GFP cell survival): 0.99
- normalised cell number ([12]; measured here: mesenchymal TEM4-18 mCherry cell survival): 1.13
